Screens (PubChem BioAssay)
A selection follows.
aSyn UTR act = Activators working through SNCA 5'UTR binding (MLPCN); alpha-synuclein 5'UTR reporter, activators screen; activity score, % (tested at 7.5 µM), hits read low; 7.1% of 300,000 active; AID 1814; in the data active = activity score below about -60%
A number is an active result; - = inactive.

SMILES | aSyn UTR act
CCOC(=O)C1=C(CSc2nc(-c3ccccc3)ccc2C#N)OC(N)=C(C#N)C1c1ccc(OC)cc1 (centres undefined) | -184.0
COc1ccc(-c2ccc(NC(=O)c3ccc(Br)o3)cc2)nn1 | -110.4
Cn1c(SCc2ccccc2F)nnc1-c1cnccn1 | -186.6
CCN1CCN(c2cc(C)c3cc(NC(=O)c4ccc(Br)o4)ccc3n2)CC1 | -84.5
Cc1ccc(/C=C/C(=O)c2ccc(O)cc2)cc1 | -309
Cc1cc(NC(=S)NC(=O)C2CC2)ccc1Br | -114
O=C(NC(=S)Nc1ncccn1)c1ccc(Cl)cc1Cl | -165
Cc1ccc(C(=O)Cn2nnc3ccccc32)cc1C | -90
CC(C)CCn1c(SCCc2ccccc2)nc2c1c(=O)[nH]c(=O)n2C | -
CCOc1ccc(Nc2nc(N)nc(CCl)n2)cc1 | -
C(=N\n1cnnc1)/c1cccc(OCCOc2ccccc2)c1 | -65
O=C(Nc1ccc(CN2CCOCC2)cc1)c1cc2ccccn2n1 | -
Clc1ccc(-n2nnc(-c3cccnc3Cl)n2)cn1 | -130.1
Cc1cc(Cl)ccc1OCC(=O)Nc1ccccc1CO | -81
CCOC(=O)c1c(C)nc(-c2ccccc2)nc1NC(=O)CC | -87
COc1ccc2c(c1)CCC/C2=N\NC(=O)c1ccoc1C | -70
O=C(Nc1ccc(N=Nc2ccccc2)cc1)c1ccccc1Cl | -170
C(=N\N1CCN(c2ccccn2)CC1)/c1ccccn1 | -115.1
CCOC(=O)Cn1ncc(-c2ccccc2)c1N | -128.9
CCNC(=S)N/N=C/c1cc(C)n(-c2ccc(Cl)cc2)c1C | -125
CC(=O)Nc1ccc(-c2csc(-c3cccnc3)n2)cc1 | -112
FC(F)(F)c1cccc(N2Cc3ccccc3C2)c1 | -71.9
Cc1cc(N2CCCC2)nc(-c2ccccc2O)n1 | -62
COc1cccc(OCc2nc3ncc(Br)cc3[nH]2)c1 | -77
CCc1ccc(-c2cc(N)n(-c3ccccc3)n2)cc1 | -121
SMILES | aSyn UTR act
Cc1cccc2sc(NNC(=O)c3ccc(S(=O)(=O)N4CC(C)CC(C)C4)cc3)nc12 (centres undefined) | -
CCC(=O)Nc1sc(C(=O)Nc2ccccc2F)c(C)c1C(=O)OC | -64
COc1ccc(C2CC(c3cccs3)=NN2c2nc(-c3ccccc3)cs2)cc1OC (centres undefined) | -64
COc1ccc(/C=N/Nc2nncc3ccccc23)cc1 | -
COc1ccc(F)cc1CN1CCN(c2ncnc3scc(-c4ccccc4)c23)CC1 | -
C(=N\Nc1nc2ccccc2s1)/c1cccs1 | -212
O=C(c1ccco1)n1nc(-c2ccc(Cl)cc2)nc1NCc1ccco1 | -176
Cc1ccc(-n2nnnc2CNC(=O)c2ccc([N+](=O)[O-])o2)cc1C | -98.1
Cc1cc(N2CCN(C)CC2)nc2ccc(NC(=O)c3ccccc3F)cc12 | -123.0
CC(C)OC(=O)Cc1nc2sc(-c3ccccc3)cc2c(=O)[nH]1 | -87
Nc1nc(CSc2ncccn2)nc(Nc2ccccc2)n1 | -147.8
C=C(C)c1sc(-c2ccc(Cl)cc2)nc1C | -223
C/C(N)=C(/C#N)C(=O)CSc1nnc(Nc2ccccc2C)s1 | -77
Cc1cccc(-c2cc3nc4c(c(NCc5ccco5)n3n2)CCCC4)c1 | -92.5
O=C(Nc1ccc(Cl)c(C(F)(F)F)c1)C(=O)N1CCCCC1 | -67.0
COc1ccccc1NC(=O)NC(=O)c1ccccc1 | -137
COc1cccc(/C=N/Nc2ncnc3c2ncn3Cc2ccccc2)c1O | -
CSc1cccc(NC(=O)COc2ccccc2C)c1 | -85
O=C(NCCCc1ccccc1)c1ccccc1 | -166.6
CCOc1ccc(/C=N/n2cc(-c3ccccc3)[nH]c2=S)cc1 | -65
CCN1CCN(/C=N/c2nc3c(s2)CCCC3)CC1 | -
CCCC(=O)c1ccc(N2CCOCC2)c(F)c1 | -97
CCCOC1CCCN(C(=O)CCc2nnc(-c3ccc4c(c3)OCO4)o2)C1 (centres undefined) | -73
Cc1occc1C(=O)NNC(=O)c1ccccc1C(=O)O | -74
COc1ccc(CCCC(=O)N/N=C/c2cccc(OC)c2O)cc1C | -
SMILES | aSyn UTR act
COc1ccccc1/C=N/Nc1nncc2ccccc12 | -132
COc1cc(/C=N/NC(N)=S)ccc1OCc1ccc(C)cc1 | -178.8
Cc1ccc(C(=O)Nc2sc(C)c(-c3ccccc3)c2C(N)=O)cc1[N+](=O)[O-] | -81.1
CCOc1ccc(NC(=O)c2cnc3scc(C)n3c2=O)cc1 | -104.4
O=C(NC1CCCCCC1)c1cccs1 | -81
CN=c1scc(-c2ccccc2F)n1/N=C(\C)c1cccnc1 | -163.3
c1ccc(CCNc2nc(-c3ccncc3)cs2)cc1 | -114
CN=C1S/C(=C\c2ccc(SC)cc2)C(=O)N1C | -98
O=C(/C=C/N1CCOCC1)c1coc2ccccc12 | -104
O=C1c2ccccc2S(=O)(=O)N1CC1CC(c2ccccc2Cl)=NO1 (centres undefined) | -81
COc1ccc(S(=O)(=O)Nc2ccccc2OC)cc1NC(=O)c1cc2ccccc2oc1=O | -159
CCCc1cc(C(=O)Nc2cccc(C(C)=O)c2)no1 | -80
CC1CCN(C(=O)CNC(=O)c2ccc(Cl)cc2Cl)CC1 | -81.0
CSc1nnc(-c2ccccc2N=Cc2c(C)[nH]n(-c3ccc4ccccc4c3)c2=O)c(=O)[nH]1 | -73.4
CCCNC(=O)c1oc2ccc3c(c2c1C)C(=O)CC(C)(C)O3 | -89
N#Cc1ccccc1OCC(=O)NC(=O)NCc1ccco1 | -83
Cc1ccc(OCC(=O)N/N=C/c2cn(Cc3ccccc3)c3ccccc23)cc1 | -
Nc1ccc(Nc2nc(-c3ccncc3)cs2)cc1 | -135.1
O=C(Nc1ccccc1)C1=C[C@@H](c2ccc(C(F)(F)F)cc2)C[C@@H](OCCCCO)O1 | -95
CCOc1ccc(-c2nc(-c3ccncc3)no2)cc1OCC | -95
Clc1ccc(-n2ncc3c(N4CCCCCC4)ncnc32)cc1 | -
Cc1c(-c2ccc(Br)cc2)nc2ccccn12 | -181
Cc1ccc(C(=O)N2CCc3ccccc32)o1 | -94
COc1ccc(-c2ccc(-c3nnn(CC(C)=O)n3)cc2)cc1 | -188.6
Cn1c(=O)c2nc(-c3ccc(Cl)cc3Cl)oc2c2ccccc21 | -72
SMILES | aSyn UTR act
CCOC(=O)c1ccc(Nc2nnc(C)c3ccccc23)cc1 | -104
Cc1ccc(O)c(-c2cc(C(=O)Nc3cccnc3)[nH]n2)c1 | -166
Cc1nnc(SCCC(=O)Nc2nc(-c3ccccc3)ns2)s1 | -85.9
Cc1ccnc(NC(=O)C2COc3ccccc3O2)c1 (centres undefined) | -97
Cc1cc(Cl)n2c(nc3ccccc32)c1C#N | -
O=C(NN=C1CCCCCC1)c1cccs1 | -75
COc1cc(/C=N/O)ccc1OCc1ccc(C(=O)O)cc1 | -
COc1ccc(Nc2c([N+](=O)[O-])ccc3c2=NC2(CCCCC2)N=3)cc1 | -64
CCN(CC)S(=O)(=O)c1cccc(-c2nnc(SCc3nc4ccccc4s3)o2)c1 | -113
ClC1(Cl)CC1CSc1nnc(-c2ccncc2)o1 (centres undefined) | -66.0
CCOC(=O)c1ccccc1NC1c2ccccc2C(=O)N1c1ccc(C)cn1 (centres undefined) | -85
Cc1nc(NC(=S)NC(=O)c2ccccc2)sc1C | -161.0
CCOc1ccc(NC(=O)n2ncc3c(C)cccc32)cc1 | -178.7
Cc1ccccc1NC(=O)c1onc2c1CCCC2 | -131
O=C(Nc1ccc(C#Cc2ccccc2)cc1)C1CC1 | -113
